Source: PubChem BioAssay (several laboratories)
Rows were chosen to be rich in hits. Some 3.1% of all compounds tested hit in one or more screens of this group.
Mtb FBA inh – Mtb fructose-bisphosphate aldolase inhibition | purified M. tuberculosis FBA, fluorescence read-out | inhibition, % at 1 µM | 2.3% of 360,000 active | AID 588726; in the data active means inhibition above about 27%;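 further: 0% = vehicle and 100% = reference inhibitor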
Target sequence (P9WQA3 whole entry, looked up): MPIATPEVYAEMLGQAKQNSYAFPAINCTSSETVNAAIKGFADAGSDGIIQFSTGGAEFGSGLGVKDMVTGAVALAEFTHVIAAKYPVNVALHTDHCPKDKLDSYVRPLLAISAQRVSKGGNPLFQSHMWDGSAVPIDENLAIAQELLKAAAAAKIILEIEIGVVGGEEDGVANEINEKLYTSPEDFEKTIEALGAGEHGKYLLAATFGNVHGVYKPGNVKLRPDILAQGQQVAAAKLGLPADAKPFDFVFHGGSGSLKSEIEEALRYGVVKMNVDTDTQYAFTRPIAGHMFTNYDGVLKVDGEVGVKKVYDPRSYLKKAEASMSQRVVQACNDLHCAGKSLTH
3CLpro inhibitor – SARS-CoV 3CLpro protease inhibition | recombinant SARS-CoV 3CLpro, quenched FRET peptide cleavage | AID 1706 | P0C6X7 | inhibition, % at 6 µM | 0.14% of 290,000 active; in the data active means inhibition above about 12%
Mtb BioA inh – inhibitors of Mycobacterium tuberculosis BioA enzyme; inhibition, % at 9.99 µM; 0.096% of 360,000 active; purified M. tuberculosis BioA enzyme, plate reader; AID 602481; in the data active means inhibition above about 40%
GDH-TPI inh – counter-screen for M. tuberculosis FBA inhibitors: GDH-TPI coupled enzymes | GDH-TPI coupled enzyme counterscreen, NADH absorbance | inhibition, % at 4.8 µM | 1.2% of 360,000 active; in the data active means inhibition above about 30%;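 further: 0% = DMSO wells and 100% = wells lacking the enzyme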
FadD28 binding – blocks FadD28 binding to the bisubstrate probe; inhibition, % at 12.5 µM; 0.22% of 360,000 active; fluorescence polarization; in the data active means inhibition above about 8.5%, passing the limit was not always enough
Starred values were filed as active, the others as inactive.

What do the screens show for `O=C(NNC(=O)c1cc2cc3ccccc3nc2s1)c1cccc(Cl)c1`?
Mtb FBA inh: 3; 3CLpro inhibitor: 2; Mtb BioA inh: -2; GDH-TPI inh: 9; FadD28 binding: -1

What do the screens show for `Cc1c(C)c2c(OCC(=O)N3CCC(C(N)=O)CC3)cc3c(c2oc1=O)CCC(C)(C)O3`?
Mtb FBA inh: active; 3CLpro inhibitor: 3; Mtb BioA inh: 0; GDH-TPI inh: 27; FadD28 binding: 2

How did Cc1nn(Cc2ccccc2)c(Cl)c1/C=N/NC(=O)c1cccnc1 do in these assays?
Mtb FBA inh: 0; 3CLpro inhibitor: 3; Mtb BioA inh: 104*; GDH-TPI inh: 10; FadD28 binding: -1

What do the screens show for `Cc1cc(/C=C2\NC(=O)NC2=O)c(C)n1-c1cccnc1`?
Mtb FBA inh: 0; 3CLpro inhibitor: 3; Mtb BioA inh: 0; GDH-TPI inh: 45*; FadD28 binding: -3

What do the screens show for `O=c1c2ccccc2nc(/C=C/c2ccc(O)cc2)n1-c1ccc(O)cc1`?
Mtb FBA inh: 9; 3CLpro inhibitor: -4; Mtb BioA inh: -3; GDH-TPI inh: 27; FadD28 binding: 2

What do the screens show for `COC(=O)c1c(C(=O)OC)c2c(-c3ccccc3)cc3cccc1n32`?
Mtb FBA inh: 121*; Mtb BioA inh: 0; GDH-TPI inh: 15; FadD28 binding: -10

How did CCCC#Cc1cnc2c(c1)C(=O)N([C@H](C)CO)C[C@H](C)[C@H](CN(C)C(=O)NCCC)O2 do in these assays?
Mtb BioA inh: 0

Results for CO[C@H](CN(C)C(=O)Nc1ccc(C(F)(F)F)cc1)[C@@H](C)CN(Cc1ccccc1Cl)[C@H](C)CO ?
Mtb BioA inh: 1

How did O=C(Nc1cnc2ccccn2c1=O)c1ccc(F)cc1 do in these assays?
Mtb FBA inh: -2; 3CLpro inhibitor: 3; Mtb BioA inh: -1; GDH-TPI inh: 24; FadD28 binding: -1

Results for O=c1[nH]c(-[n+]2ccc3ccccc3c2)c(/C=N/N=C(\[O-])c2ccccc2)s1 ?
Mtb FBA inh: 3; 3CLpro inhibitor: -2; Mtb BioA inh: 3; GDH-TPI inh: 31*; FadD28 binding: -2

Results for COc1ccc(-c2cc(=O)c3ccccc3o2)cc1 ?
Mtb FBA inh: active; Mtb BioA inh: 2; GDH-TPI inh: 32*; FadD28 binding: -5

Results for C=CCNC(=O)c1cc2c(=O)n3ccccc3nc2s1 ?
Mtb FBA inh: active; 3CLpro inhibitor: 2; Mtb BioA inh: 0; GDH-TPI inh: 12; FadD28 binding: -2

Results for CC(=O)Nc1ccc2c(COC(=O)[C@@H](NS(=O)(=O)c3ccc(C)cc3)C(C)C)cc(=O)oc2c1 ?
Mtb FBA inh: active; Mtb BioA inh: 0; GDH-TPI inh: 23; FadD28 binding: -4

Results for CC(C)NC(=O)Nc1cccc2c1O[C@@H](CN(C)Cc1ccc(-c3ccccc3)cc1)[C@@H](C)CN([C@H](C)CO)C2=O ?
Mtb BioA inh: 2

Results for COc1ccc(S(=O)(=O)N(C)C[C@@H]2Oc3c(NS(=O)(=O)c4ccccc4)cccc3C(=O)N([C@H](C)CO)C[C@@H]2C)cc1 ?
Mtb BioA inh: -1

How did O=C(/C=C/c1ccc(F)cc1)Nc1ccc2[nH]c(=O)[nH]c2c1 do in these assays?
Mtb FBA inh: 2; 3CLpro inhibitor: 2; Mtb BioA inh: 0; GDH-TPI inh: 42*; FadD28 binding: -1

How did COC(=O)CNC(=O)c1ccc(=O)oc1 do in these assays?
Mtb FBA inh: 9; 3CLpro inhibitor: 1; Mtb BioA inh: 6; GDH-TPI inh: 63*; FadD28 binding: 0

What do the screens show for `CC(CC(=O)Nc1ccc2c(c1)c(=O)n(C)n2Cc1ccc(Cl)cc1)C(F)(F)F` (configuration not stated)?
Mtb FBA inh: 143*; Mtb BioA inh: 0; GDH-TPI inh: 11; FadD28 binding: 0

How did COc1ccc2c3c(c(=O)oc2c1OCC(N)=O)CCCC3 do in these assays?
Mtb FBA inh: 75*; 3CLpro inhibitor: 4; Mtb BioA inh: 4; GDH-TPI inh: -5; FadD28 binding: -4

What do the screens show for `CCN1CCN(Cc2c(O)ccc3c2O/C(=C\C=C\c2ccccc2OC)C3=O)CC1`?
Mtb FBA inh: -4; 3CLpro inhibitor: 4; Mtb BioA inh: -37; GDH-TPI inh: 15; FadD28 binding: 0

How did C[C@@H]1CN([C@@H](C)CO)C(=O)Cc2cc(NC(=O)CCC(F)(F)F)ccc2O[C@H]1CN(C)C(=O)Nc1cccc2ccccc12 do in these assays?
Mtb BioA inh: 0

How did C[C@H]1CN([C@@H](C)CO)C(=O)c2cccc(NS(=O)(=O)c3cn(C)cn3)c2O[C@@H]1CN(C)C(=O)Nc1ccc2c(c1)OCO2 do in these assays?
Mtb BioA inh: -2

How did Nc1nnc(/C=C/c2cccc([N+](=O)[O-])c2)s1 do in these assays?
Mtb FBA inh: 0; 3CLpro inhibitor: -2; Mtb BioA inh: -2; GDH-TPI inh: 44*; FadD28 binding: -2

What do the screens show for `C[C@H](CO)N1C[C@H](C)[C@H](CN(C)C(=O)Nc2ccccc2)Oc2ccc(NC(=O)Cn3cnnn3)cc2CC1=O`?
Mtb BioA inh: -2

How did CCCc1cc(=O)oc2c3c(cc(OCC(=O)N[C@@H](C)C(=O)O)c12)OC(C)(C)CC3 do in these assays?
Mtb FBA inh: active; 3CLpro inhibitor: 6; Mtb BioA inh: -1; GDH-TPI inh: 14; FadD28 binding: -2

What do the screens show for `C(=N\n1cnnc1)/c1cn(Cc2ccccc2)c2ccccc12`?
Mtb FBA inh: -2; 3CLpro inhibitor: 4; Mtb BioA inh: 4; GDH-TPI inh: 31*; FadD28 binding: -10

What do the screens show for `CCCc1cc(=O)oc2cc(OCC(=O)OC)cc(OCC(=O)OC)c12`?
3CLpro inhibitor: 8

Results for C/C=C/c1ccc2c(c1)O[C@H](CN(C)C(=O)Nc1ccccc1)[C@H](C)CN([C@H](C)CO)S2(=O)=O ?
Mtb BioA inh: 0

What do the screens show for `N#Cc1c(-c2ccco2)cc(-c2ccc(F)cc2)nc1N`?
Mtb FBA inh: 154*; 3CLpro inhibitor: -2; Mtb BioA inh: -2; GDH-TPI inh: 16; FadD28 binding: -10

What do the screens show for `Cc1c(C)c2c(OCC(=O)NCc3ccccn3)cc3c(c2oc1=O)CCC(C)(C)O3`?
Mtb FBA inh: active; 3CLpro inhibitor: -2; Mtb BioA inh: 9; GDH-TPI inh: 24; FadD28 binding: -4

Results for COc1ccc(N2C(=O)CS/C2=N\C(=S)Nc2ccccc2)cc1 ?
Mtb FBA inh: 0; 3CLpro inhibitor: 0; Mtb BioA inh: -6; GDH-TPI inh: 37*; FadD28 binding: 0

Results for CCCn1c(=N)c(S(=O)(=O)c2ccc(F)cc2)cc2c(=O)n3ccccc3nc21 ?
Mtb FBA inh: 23; 3CLpro inhibitor: -3; Mtb BioA inh: -1; GDH-TPI inh: 5; FadD28 binding: -2

What do the screens show for `COCC(=O)N1C[C@@H](C)[C@H](OC)CN(C)C(=O)c2ccc(NC(=O)C3CCC3)cc2OC[C@@H]1C`?
Mtb BioA inh: -2

Results for CCCc1cc(=O)oc2cc(C)cc(OC(=O)c3ccco3)c12 ?
Mtb FBA inh: -1; 3CLpro inhibitor: 1; GDH-TPI inh: 2; FadD28 binding: -2
